Bioassay records deposited in PubChem BioAssay by National Center for Advancing Translational Sciences (NCATS).
Only a selection was taken, and hits are over-represented in it overall.
12-hLO inh = blocks human 12-lipoxygenase activity; Potency, µM (titrated, usually from 57.1 µM), inactives show at the highest dose activity change, negative = inhibition, usual class: inhibitors; AID 1452; 150,000 tested, 0.12% active; purified 12-hLO, xylenol orange hydroperoxide absorbance; further: potency means the concentration at half of the fitted maximal effect; nearly all actives have a fitted effect of over 55% in size
Target sequence (P18054 whole entry, looked up): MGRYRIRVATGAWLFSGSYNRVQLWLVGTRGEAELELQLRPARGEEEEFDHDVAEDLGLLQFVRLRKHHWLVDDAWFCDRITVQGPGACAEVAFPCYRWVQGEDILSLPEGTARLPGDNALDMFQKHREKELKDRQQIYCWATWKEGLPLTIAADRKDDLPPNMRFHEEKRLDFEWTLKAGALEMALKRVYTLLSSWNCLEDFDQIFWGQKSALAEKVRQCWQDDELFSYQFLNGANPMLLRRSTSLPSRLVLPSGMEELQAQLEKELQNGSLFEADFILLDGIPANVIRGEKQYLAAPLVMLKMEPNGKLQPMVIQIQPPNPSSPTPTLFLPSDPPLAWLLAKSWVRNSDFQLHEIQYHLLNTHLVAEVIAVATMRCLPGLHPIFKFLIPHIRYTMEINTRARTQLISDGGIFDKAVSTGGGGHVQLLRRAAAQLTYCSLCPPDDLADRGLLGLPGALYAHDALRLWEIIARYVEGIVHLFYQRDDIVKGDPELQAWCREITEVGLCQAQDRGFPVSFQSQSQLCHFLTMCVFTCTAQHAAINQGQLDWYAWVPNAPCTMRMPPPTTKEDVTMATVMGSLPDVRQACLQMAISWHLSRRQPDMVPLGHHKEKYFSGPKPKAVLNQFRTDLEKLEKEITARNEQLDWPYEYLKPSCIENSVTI
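Purified human 12hLO (150 nM final) was preincubated with compounds for 15 min at room temperature in 25 mM Hepes pH 7.0, 0.01% Triton X-100, then reacted with 40 uM arachidonic acid for 30 min. Hydroperoxide was detected with ferrous iron/xylenol orange.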
IMPase inh = membrane-permeable compound that blocks inositol monophosphatase; P97697; CHO-M1 cells, IP1 accumulation, HTRF TR-FRET ratio; inhibition (IP1 accumulation), % at 46.1 µM; AID 901; 120,000 tested, under 10 active; active means well fitted curve in the direction sought with a large enough effect in the signal ratio, not every such curve was filed as active; inconclusive means small, poorly fitted or top-dose-only effect, or a change in a side signal; inactive means no such curve, though single readings can be large or run the other way; the % refers to the signal ratio;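 further: cells stimulated with carbachol in lithium chloride buffer; plate controls were DMSO basal wells for no effect and reference inhibitor wells for full effect; higher means more IMPase inhibition seen as more IP1 and lower FRET ratio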
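Seeded CHO-M1 cells were dosed with compound at up to 46 uM, stimulated with carbachol for 30 min, then lysed in IP-One detection reagents. Higher IP1 lowers the TR-FRET signal.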
ALOX15B inhib = blocks human 15-lipoxygenase 2 activity | Potency, µM (top dose mostly 57.1 µM), without a hit: at the top dose activity change, negative = inhibition, hits mostly inhibitors | 110,000 tested, 0.56% active | AID 881 | purified 15hLO-2, xylenol orange hydroperoxide absorbance | O15296; further: potency means the concentration at half of the fitted maximal effect; nearly all actives have a fitted effect of over 60% in size
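Screening format was qHTS against 50 nM purified 15hLO-2 in Hepes pH 7.5 with detergent. Activity follows hydroperoxide formation from 45 uM arachidonic acid, measured as 573:405 nm absorbance ratio of the ferric-xylenol orange complex.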
IMPase Li inh = membrane-permeable IMPase blocker, potentiated with lithium | CHO-M1 cells, IP1 TR-FRET (IP-One), carbachol + lithium | Potency, µM (top dose mostly 59.4 µM), inactives show at the highest dose activity, negative = IMPase inhibition, actives largely listed as inhibitors | 210,000 tested, 0.35% active | AID 1457;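 further: IP1 builds up when IMPase is blocked and the TR-FRET signal falls; potency means the concentration at half of the fitted maximal effect; plate controls were basal vehicle for no effect and high inhibitor control for full effect; nearly all actives have a fitted effect of over 50% in size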
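Readout is a homogeneous TR-FRET IP1 immunoassay (Ex 320, Em 665 and 620), where raised cytosolic IP1 lowers signal. Cells were CHO-M1 treated 30 min at 37C with test compounds plus a little lithium; AC50 values came from Hill-equation fitting.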
* = called active by the depositor; ? = inconclusive; . = no result given; [ ] = remark or other dose. Unless noted, the call rests on the fitted dose curve; in most records, active means well fitted curve in the direction sought with a large enough effect; inconclusive means small, poorly fitted or top-dose-only effect, or another doubt; inactive means no such curve, though single readings can be large; an effect the other way counts as inactive or inconclusive. Unless noted, on the % scale 0 is the no-effect control and ±100 the full control effect.

SMILES | 12-hLO inh | IMPase inh | ALOX15B inhib | IMPase Li inh
Cc1nn(CCc2nn[nH]n2)c2nc(-c3ccc(Br)cc3)cc(C(F)(F)F)c12 | . | . | . | 2µM*
Cc1noc(C)c1-c1ccc2ncnc(NCc3cccnc3)c2c1 | . | . | 4% | 1%
Cc1nc(C)c(C(=O)C2=C(O)C(=O)N(CCN(C)C)C2c2ccccc2)s1 (centres undefined) | 5% | -16 | 0% | 16%[38.3 µM]
c1cncc(CNc2ncncc2-c2ccoc2)c1 | . | . | -6% | 2%
CNc1ncnc2c1ncn2[C@H]1C[C@H](OP(=O)(O)O)[C@H](COP(=O)(O)O)O1 | -3% | -3 | 9% | 17%
CCOC(=O)c1cc(-c2ccc(/C=C3/C(=O)NC(=O)C(C#N)=C3C)o2)ccc1Cl | -20% | -5 | 25µM* | -20%[38.3 µM]
CC(CCc1ccccc1)NC(=O)CSc1ccccn1 (centres undefined) | . | . | . | 3%
C/C=C/C=C/C=O | -5% | . | 4% | -11%
CC(C)n1c(=S)[nH]c2c1c(=O)[nH]c(=O)n2C | ? | 3 | 13µM* | 2%[38.3 µM]
COc1ccc(OC)c(C2CC(=O)N3CN(c4cccc(Cl)c4)CSC3=C2C#N)c1 (centres undefined) | ? | 4 | ? | 6%[38.3 µM]
COc1ccccc1Cn1c(=O)c2ccccc2n2c(SCC(=O)N3CCCCC3)nnc12 | -3% | ? | . | 10µM*
CC1CN(S(=O)(=O)c2ccc(Cl)c(C(F)(F)F)c2)CC(C)O1 (centres undefined) | 2% | 5 | -3% | 10µM*
CC1CCN(c2ccccc2NC(=S)NC(=O)c2ccc(-c3cccc([N+](=O)[O-])c3)o2)CC1 | -6% | 6 | 16µM* | -12%[38.3 µM]
CSc1nc(-c2ccc(Cl)cc2)c(C#N)c(=O)[nH]1 | . | . | . | -13%
Cc1ccc(-c2c(C(=O)Nc3ccccc3C)c(C)[nH]c(=S)c2C#N)o1 | . | . | . | 11µM*
COc1c(C2=CC(=O)N(C)C2=O)c2c(n1C)C(=O)c1ccccc1C2=O | . | . | . | 24%
Cc1ccccc1CNc1ncnc2c1ncn2[C@@H]1O[C@@H](CO)[C@H](O)[C@@H]1O | -4% | 10 | 9% | .
CCNc1ncc2nc(-c3ccc(F)cc3)c(=O)n(CCc3ccccc3)c2n1 | . | . | -1% | 5.6µM*
CCCc1cc(=O)oc2cc(C)cc(O)c12 | -7% | -24 | -4% | 1%[38.3 µM]
CCn1c2ccccc2c2nnc(SCC(=O)Nc3cc(C)on3)nc21 | 3% | ? | -5% | 11µM*
CCOC(=O)c1sc2nc(Cc3ccc(Cl)cc3)[nH]c(=S)c2c1C | . | . | . | 7.9µM*
Cc1cccc(Sc2c([N+](=O)[O-])ncn2C)c1 | -22% | 5 | -3% | 7.9µM*
CC(C)(C)C(=O)NC(=S)NCCc1ccccc1 | 13µM* | 9 | 13µM* | 34%[38.3 µM]
CC(=O)CCc1c(C)c2cccc(C)c2[nH]c1=O | -1% | -6 | -4% | 7%[38.3 µM]
O=C1CC(c2ccco2)Cc2c1cnn2-c1nc2ccccc2s1 (centres undefined) | 1% | . | . | 13µM*
SMILES | 12-hLO inh | IMPase inh | ALOX15B inhib | IMPase Li inh
Cc1ccc(-c2c(C#N)c(N)n(-c3ccc(C)cc3)c(=O)c2C#N)cc1 | -3% | ? | -21% | ?
COc1cc(Cl)c(C)cc1NC(=O)c1ccc(NS(=O)(=O)c2ccc(F)c(F)c2)cc1 | . | . | . | 5.6µM*
CCOC(=O)Cc1csc(NC(=O)c2sc3nc4ccc(CC)cc4cc3c2N)n1 | 10µM* | -25 | -28% | ?
Brc1ccc(-c2nc3ccccc3s2)s1 | -7% | ? | -2% | 11µM*
COc1ccc(OC)c(C2C=C(C34CC5CC(CC(C5)C3)C4)NC(=S)N2)c1 (centres undefined) | 7.1µM* | . | . | -4%
O=C1C2C3C=CC(CO)(O3)C2C(=O)N1c1ccc(-c2ccccc2)cc1 (centres undefined) | ? | -3 | 0.4µM* | 12%[38.3 µM]
COc1ccc(S(=O)(=O)Nc2ccc(F)c(F)c2)cc1Cl | -10% | -4 | -2% | 7%
NCCCc1ccc2oc3ccccc3c2c1 | 4%[11.4 µM] | . | 10%[11.4 µM] | 1%
Cc1noc(C)c1-c1nccc(N(C)C)n1 | . | . | -6% | -1%
CSC(=[SH+])N=N/C(=C1/C=CC=CN1)c1ccccn1.[Cu][Br] | . | . | . | 6%
CCCCCCCCCCCCCCCCCCOC[C@@H](COP(=O)([O-])OCC[N+](C)(C)C)OC | 4% | ? | 5% | .
